Data taken from PubChem BioAssay.

Columns and labels:
[1] = target: Tumor necrosis factor receptor superfamily member 10B (Homo sapiens) (UniProt O14763); experiment: viability loss of caspase-8 NB7 cells with TRAIL – with/without TRAIL, luminescence panel, confirmation (AID 651596); details: NB7 neuroblastoma + caspase-8, TRAIL sensitization, NB7 Caspase-8, with TRAIL, mean of runs, at 10 µM, stronger effect = higher value
[2] = as above; details: NB7 neuroblastoma + caspase-8, without TRAIL, NB7 Caspase-8, without TRAIL, mean of runs, at 10 µM

Chain of Tumor necrosis factor receptor superfamily member 10B (Homo sapiens) (O14763 whole entry, looked up): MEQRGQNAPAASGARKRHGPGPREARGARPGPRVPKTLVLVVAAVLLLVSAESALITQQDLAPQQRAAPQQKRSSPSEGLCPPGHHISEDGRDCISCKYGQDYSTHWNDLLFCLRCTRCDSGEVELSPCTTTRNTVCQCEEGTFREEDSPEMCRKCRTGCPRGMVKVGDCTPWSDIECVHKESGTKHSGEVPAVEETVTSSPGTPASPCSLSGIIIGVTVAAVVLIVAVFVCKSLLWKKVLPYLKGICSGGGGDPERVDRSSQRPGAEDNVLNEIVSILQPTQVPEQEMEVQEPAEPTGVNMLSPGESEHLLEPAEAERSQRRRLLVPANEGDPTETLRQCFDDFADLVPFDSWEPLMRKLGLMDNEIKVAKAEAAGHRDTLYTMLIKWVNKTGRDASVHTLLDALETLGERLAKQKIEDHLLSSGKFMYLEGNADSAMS

SMILES | activity [1] | activity [2]
Cc1ccnc(NC(=O)/C=C/c2cccs2)c1 | 84.1% | 81.5%
CN1CCN(Cc2nc3ccccc3c(=O)n2Cc2nc(-c3ccc4ccccc4c3)cs2)CC1 | 67.3% | 91.5%
Cc1nnc(NC(=O)c2nc(S(=O)(=O)Cc3ccccc3)ncc2Cl)s1 | 94.5% | 84.9%
Oc1cccc(-c2nnc(-c3cccc(O)c3)nn2)c1 | 89% | 84.2%
O=c1cc(-c2ccccc2)oc2ccc3ccccc3c12 | 92.2% | 90.1%
CSc1ccc(/C=C/C(=O)c2c(O)cc(C)oc2=O)cc1 | 78.7% | 82.2%
O=C(Nc1ccncc1)c1ccc(-c2ccccc2)cc1 | 24.3% | 21%
Clc1ccc(-n2ncc3c(N4CCCCCC4)ncnc32)cc1 | 78% | 74.8%
COc1cccc(-c2nnc(Nc3nc4c(F)cccc4s3)o2)c1 | 81.2% | 84.2%
Cc1cccc(/C(N)=N/OC(=O)c2cccc3ccccc23)c1 | 89.5% | 71%
COc1ccc(/C=C/C(=O)c2c(O)cc(C)oc2=O)c(OC)c1 | 91.1% | 92.5%
Cc1ccc(Cn2ccsc2=NC(=O)CCl)cc1 | 99.2% | 99%
COc1cccc(C=NNc2nnc(NN=Cc3cccc(OC)c3OC)c3ccccc23)c1OC | 83.2% | 75%
COc1cccc(C(=O)Cn2c(=N)n(C)c3ccccc32)c1 | 65.8% | 66.2%
CCOC(=O)c1ccc(N=c2sc(C(=O)OC)cc(=O)n2-c2ccc(C(=O)OCC)cc2)cc1 | 67.6% | 37.6%
O=C(CCl)Nc1c(C(=O)Nc2ccc3c(c2)OCCO3)oc2ccccc12 | 93.3% | 90.3%
O=C(Nc1nc2ccccc2[nH]1)c1ccc(F)cc1 | 90.8% | 91%
CC(=O)c1c(C)[nH]c(C(=O)Nc2nc(C)cs2)c1C | 80.2% | 82.6%
Cc1ccc(NC2=Nc3ccccc3CS2)cc1 | 57.4% | 38%
CCCCCCCCCCCCCCCC[N+](C)(C)Cc1ccc(F)cc1 | 80.7% | 74.2%
Cc1ccc(Nc2nc(N)c3ccccc3n2)cc1C | 83% | 78%
CN(C(=O)c1ccco1)c1nc2c(s1)CCCC2 | 58.4% | 60.5%
CCc1ccc(CNC(=O)Cc2ccc(NC(=O)C3=C(C)OCCS3)cc2)cc1 | 58.8% | 59%
CN(NC(=O)c1ccc(Cl)cc1)c1nc(-c2ccccc2)nnc1C(F)(F)F | 61.9% | 57.8%

SMILES | activity [1] | activity [2]
COc1cc(/C=N/Nc2nn3cnnc3c3ccccc23)cc(OC)c1OC | 73.9% | 76.2%
COc1cccc2oc3cc(C#CC4(O)CCCCC4)ccc3c(=O)c12 | 71.2% | 68.8%
CCN(Cc1ccccc1)S(=O)(=O)c1ccc(C(=O)N(CCCN(C)C)c2nc3cc(C)cc(C)c3s2)cc1 | 23.3% | -11.7%
Cc1nc2cc(NC(=O)c3ccc(Br)s3)ccc2s1 | 71.4% | 63.1%
O=C(Nc1ccc(-c2nc3ccccc3o2)cc1)C1CCCO1 (stereo not drawn) | 51.7% | 43%
C=CCN(CC=C)c1cnn(-c2nc3ccccc3[nH]2)c(=O)c1Cl | 69.6% | 59.7%
Clc1ncnc2c1oc1ccccc12 | 82.7% | 60.4%
O=C(Nc1ccccn1)c1ccc(-c2ccccc2)cc1 | 87.6% | 88.4%
Cc1ccc(NC(=O)C(=O)Nc2ccccn2)cc1 | 75.7% | 71.7%
CCOC(=O)c1cnc2c(Cl)c(Cl)ccc2c1N1CCN(C)CC1 | 39.3% | 43%
COc1ccccc1C=NN=C(NN=Cc1ccccc1OC)NN=Cc1ccccc1OC | 78% | 65.6%
CC1(C)N=C(N)N=C(N)N1c1ccc(OCCCOc2ccccc2)c(Cl)c1 | 59.8% | 64.1%
COc1cccc2sc(N(C)c3ccccc3)nc12 | 58.3% | 61.2%
C=CCc1ccccc1OCC(=O)N/N=C/c1ccc(OC(C)=O)cc1OC(C)=O | -0.55% | 27.2%
Cn1cnc(Sc2ncnc3nc[nH]c23)c1[N+](=O)[O-] | 62.5% | 72.5%
COc1ccc(C(=O)N/N=C/c2cccnc2)cc1 | 34.2% | 40%
Clc1ccc(-c2nc(-c3cnccn3)no2)cc1 | 45.6% | 39.1%
CCCc1cc2c(=O)c(-c3ccc4c(c3)OCCO4)coc2cc1OC(=O)c1ccco1 | 65.5% | 66.4%
COc1cccc(-n2c(SCC(=O)N3CCCCC3)nc3c([nH]c4ccccc43)c2=O)c1 | 28.7% | 19.4%
O=C(Nc1ccc2ccccc2c1)c1ccc(Cl)cc1Cl | 63.9% | 60.5%
Nc1nn2cc(-c3ccc(Br)cc3)nc2c2ccccc12 | 53.9% | 47.2%
Clc1ccc(/C=N/Nc2nnc(-c3ncc[nH]3)c3ccccc23)cc1 | 57% | 49.9%
COc1ccc(CC(N)c2csc(NC(=O)c3cc(C(C)(C)C)nn3Cc3ccccc3)n2)cc1 (stereo not drawn) | 52.9% | 90.5%
CC(C)c1ccc(/C=C/c2ccc(=O)n(C)n2)cc1 | 68.1% | 66.6%

SMILES | activity [1] | activity [2]
CCN1CCN(Cc2ccc(NC(=O)c3cc(NC(=O)c4cnnc5ccccc45)cc(OC)c3)cc2C(F)(F)F)CC1 | 55.2% | 93.9%
Cc1cc(=O)[nH]c2nnc(-c3ccc(Cl)cc3)n12 | 82.2% | 78.6%
COc1ccc(-c2nn(-c3ccccc3)cc2/C=N/NC(=O)c2ccc(Br)o2)cc1 | 79.5% | 32.3%
CCn1c(=O)c([N+](=O)[O-])c(Cl)c2ccccc21 | 83.6% | 70.1%
COc1ccc(C(=O)Nc2cccc(OC)c2)cc1 | 56.9% | 53.9%
CCc1ccc(-c2cc3c(=O)n(CC(=O)NCCCN4CCC(Cc5ccccc5)CC4)nc(C)n3n2)cc1 | 55.9% | 71.5%
O=C(/C=C\Nc1ccccn1)c1ccccc1 | 55.4% | 53.2%
O=C(CSc1nnc(NC(=O)c2ccccc2)s1)NCc1ccco1 | 64.5% | 73.1%
CCc1cc2c(COC(=O)CCNS(=O)(=O)c3cccc(C(F)(F)F)c3)cc(=O)oc2cc1O | 23.9% | 3.52%
Cc1cc(C(=O)COC(=O)c2n[nH]c3ccccc23)c(C)n1C | 62.2% | 55.9%
O=C(CSc1nnc(NC(=O)c2ccc3c(c2)OCO3)s1)NCc1ccco1 | 85.4% | 83.7%
O=C(N/N=C/C=C/c1ccccc1)c1cc2c(ccc3ccccc32)o1 | 62.1% | 56.4%
Cc1ccc(-c2nnc(-c3cccc4ccccc34)o2)cc1 | 58.2% | 44%
CCN1CCN(Cc2ccc(NC(=O)c3cc(NC(=O)c4cncc(-c5ccc(C#N)cc5)c4)cc(OC)c3)cc2C(F)(F)F)CC1 | 58% | 98.7%
CCCn1c(C)cc(C(=O)COC(=O)c2cc(=O)[nH]c3ccccc23)c1C | 61.2% | 59.1%
O=c1cc(C(Cl)(Cl)Cl)oc2c1ccc1ccccc12 | 62.7% | 65.3%
S=c1nc[nH]c2c1ncn2C1CCCO1 (stereo not drawn) | 17.8% | 47.4%
Clc1ccc(-n2cnc3c(Cl)ncnc32)cc1Cl | 71.7% | 79%
COc1cccc(-c2cc3nc(-c4ccccc4)cc(N4CCN(C(=O)c5ccoc5)CC4)n3n2)c1 | 82% | 73.8%
CCCCN=C1NN=C(c2ccc3c(c2)OCCO3)CS1 | 47.9% | 31.8%
CCOC(=O)[C@]12Cc3c(cc(OC)c(OC)c3OC)[C@H]1N(C1CCCCC1)C(=O)c1cc(OC)ccc12 | 61.2% | 80.1%
CCOC(=O)c1sc(NC(=O)c2ccc(OC(C)=O)cc2)nc1C | 61.3% | 57.9%
O=C1Nc2ccccc2N(C(=O)c2c(F)cccc2F)C1c1nc2ccccc2[nH]1 (stereo not drawn) | 47.6% | 60.3%
C/C(=N\Nc1nc2ccccc2[nH]1)c1cc2ccccc2o1 | 47.5% | 43.7%

SMILES | activity [1] | activity [2]
CCc1ccc(/C=N/NC(=O)c2c[nH]c3ccccc23)s1 | 21.7% | 20.4%
Cc1nc(N)nc(N)c1CCCc1ccc(Cl)c(Cl)c1 | 69.6% | 74.8%
CCOC(=O)c1c(NC(=O)COc2ccccc2OCC)sc2c1CC(C)(C)NC2(C)C | 95.8% | 99.3%
CNC[C@@H](CC1CCCCC1)NC[C@H](CC(C)C)NCCc1cccc(C(F)(F)F)c1 | 99.4% | 99.7%
COc1cccc(NC(=O)Nc2nc(-c3ccc(OC)c(OC)c3)cs2)c1 | 98.5% | 99.2%
O=C(NNc1nc(=O)c2cccnc2s1)c1ccccc1O | 45.7% | 43.9%
O=C(CSC(=S)N1CCCCC1)c1ccccc1 | 50.8% | 35.2%
CCCCCc1cc(=O)oc2c(C(CCN3CCCC3)c3cc(OC)c(OC)c(OC)c3)c(OC)cc(OC)c12 (stereo not drawn) | 28.4% | 69.4%
COc1cc(SC#N)ccc1N=Cc1c(C)[nH]n(-c2ccc(C)c(C)c2)c1=O | 93% | 97.7%
c1ccc(-c2cn3c4c(sc3n2)CCCC4)cc1 | 94% | 94%
COCCNC(=O)c1c[nH]c2ccc(S(=O)(=O)N3CCc4ccccc43)cc2c1=O | 74.2% | 82.7%
O=C(Nc1nc2ccccc2[nH]1)c1ccccc1O | 63.1% | 65.9%
CC(C)Cc1nc2oc3c(Cl)ncnc3c2c2c1CCC2 | 95.9% | 96.4%
CC(C)(C)c1ccc(-c2nc3cc(N)ccc3o2)cc1 | 81.9% | 80.5%
Cc1ccccc1NC(=O)Cc1nc(COC(=O)c2ccc(S(C)(=O)=O)c([N+](=O)[O-])c2)cs1 | 80.5% | 93.9%
CC(C)C(=O)Nc1ccc2nn(-c3ccccc3)nc2c1 | 52.4% | 55%
COc1ccc(-c2nc3ccccc3[nH]2)cc1 | 89% | 90.7%
O=C(CSc1nnc(-c2ccccc2)o1)Nc1ccccc1F | 55.1% | 43.5%
O=C(Cn1c2ccccc2c(=O)c2ccccc21)N/N=C/c1cc([N+](=O)[O-])ccc1N1CCCCCC1 | 49.8% | 48%
C[C@H](CO)N1C[C@H](C)[C@@H](CN(C)C(=O)NC2CCCCC2)Oc2c(NS(=O)(=O)c3ccccc3)cccc2C1=O | -8.07% | 1.05%
O=C(Nc1c(Cl)cc2c(c1Cl)Cc1cc([N+](=O)[O-])ccc1-2)C(Cl)Cl | 89.3% | 94.9%
COc1ccc(-c2cc(CNc3nc(NC(C)C)nc4cc(-c5ccccc5)sc34)on2)cc1 | 91.6% | 92.4%
